Measured values published in the supplement of paper PMC10981050.
“And” between values parts separate entries of the source, which are not always exact repeats. Equal entries are not always repeated. Structures can show the parent of a compound that is named as a salt.

Columns and labels:
Experiment in all cases: cell viability relative to vehicle control; higher = less cytotoxic
Conditions in all cases: 10 µM
K562 = system: K562
How it was run: (§1)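 Each screen used CRISPR-edited mutant and wild-type clones from four leukaemia lines. Compounds were acoustically dispensed at a single 10 µM dose, and CellTiter-Glo luminescence was read after 48 h with the supernatant first removed. Viability was analysed in Genedata Screener and given as percent of the on-plate vehicle control.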

MARIMO = system: MARIMO
How it was run: as §1

MOLM14 = system: MOLM14
How it was run: as §1

OCI-AML2 = system: OCI-AML2
How it was run: as §1

| Compound | cell viability (K562; SRSF2 genotype: SRSF2 P95H/wt) | cell viability (K562; SRSF2 genotype: SRSF2 wt/wt) [%] | cell viability (MARIMO; SRSF2 genotype: SRSF2 P95H/wt) [%] | cell viability (MARIMO; SRSF2 genotype: SRSF2 wt/wt) [%] | cell viability (MOLM14; SRSF2 genotype: SRSF2 P95H/wt) [%] | cell viability (MOLM14; SRSF2 genotype: SRSF2 wt/wt) [%] | cell viability (OCI-AML2; SRSF2 genotype: P95H/wt) [%] | cell viability (OCI-AML2; SRSF2 genotype: wt/wt) [%] |
| --- | --- | --- | --- | --- | --- | --- | --- | --- |
| Clc1ccc(C(Cn2ccnc2)OCc2ccsc2Cl)c(Cl)c1 (stereo not drawn) [Tioconazole] | 69.5% and 76.7% | 71.6 | 69.7 | 71.2 | 62.4 | 69.5 | 59.9 | 63.1 |
| CNC(=O)c1ccc2cc([C@@]3(O)CCn4cncc43)ccc2c1 [TAK-700 (Orteronel)] | 107% and 98.8% | 97.3 | 93.2 | 105 | 101 | 100 | 95.6 | 104 |
| C=CCc1cc(OC)c(O)c(C(=O)NCCO)c1 [Alibendol] | 100% and 103% | 103 | 98.2 | 104 | 98.2 | 102 | 100 | 112 |
| COc1ccc(/C=C/C(=O)C2(C(=O)/C=C/c3ccc(OC)c(OC)c3)CCCCC2)cc1OC | 5.82% and 13.9% | 10.6 | 2.25 | 2.73 | 0.4 | 0.31 | 0.35 | 0.43 |
| COc1cc2c(cc1OC)CC(=O)N(CCCN(C)C[C@H]1Cc3cc(OC)c(OC)cc31)CC2 [Ivabradine HCl (Procoralan)] | 97.8% and 97.4% | 93.7 | 97.4 | 109 | 99.6 | 106 | 95.8 | 107 |
| O=C1N=C(O)NC1(c1ccccc1)c1ccccc1 [Phenytoin sodium (Dilantin)] | 98% and 104% | 96.8 | 104 | 103 | 97.7 | 102 | 103 | 94 |
| O=C(Nc1cnn2ccc(N3CCC[C@@H]3c3cc(F)ccc3F)nc12)N1CC[C@H](O)C1 [LOXO-101(sulfate)] | 104% and 105% | 104 | 113 | 118 | 97.6 | 104 | 98.2 | 104 |
| COc1ccc2cc(CCC(C)=O)ccc2c1 [Nabumetone] | 105% and 96.8% | 93.8 | 97.1 | 95.3 | 104 | 104 | 92.4 | 92.4 |
| CC(C)(C)c1cc(NC(=O)Nc2ccc(Oc3ccnc4[nH]c(=O)cnc34)cc2F)n(-c2ccccc2)n1 | 30% and 44% | 25.7 | 14.6 | 9.05 | 7.07 | 2.65 | 6.64 | 15.8 |
| CC(C)(O)CC[C@@H](O)[C@](C)(O)[C@H]1CC[C@@]2(O)C3=CC(=O)[C@@H]4C[C@@H](O)[C@@H](O)C[C@]4(C)[C@H]3CC[C@]12C [20-Hydroxyecdysone] | 104% and 98.5% | 102 | 109 | 107 | 106 | 106 | 101 | 111 |
| CCN(CC)CC#CCOC(=O)C(O)(c1ccccc1)C1CCCCC1 (stereo not drawn) [Oxybutynin chloride] | 94.9% and 97.5% | 88.6 | 79.8 | 96 | 83 | 101 | 80.8 | 91.8 |
| CC(C)(C)C(=O)OCOP(=O)(COCCn1cnc2c(N)ncnc21)OCOC(=O)C(C)(C)C [Adefovir Dipivoxil (Preveon, Hepsera)] | 59.1% and 71.3% | 75.8 | 30.7 | 36.8 | 0.75 | 0.59 | 0.85 | 2.98 |
| C/C(=C\C(=O)OCCCCCCCCC(=O)O)C[C@@H]1OC[C@H](C[C@@H]2O[C@H]2[C@@H](C)[C@H](C)O)[C@@H](O)[C@H]1O [Mupirocin calcium] | 90.7% and 86.2% | 87.5 | 84.3 | 97.9 | 94.2 | 93.4 | 97.3 | 93.5 |
| NC(N)=Nc1nc(CSCC/C(N)=N/S(N)(=O)=O)cs1 [Famotidine (Pepcid)] | 105% and 106% | 109 | 111 | 106 | 103 | 107 | 107 | 107 |
| CC(C)=CCC[C@](C)(O[C@@H]1O[C@H](CO)[C@@H](O)[C@H](O)[C@H]1O)[C@H]1CC[C@]2(C)[C@@H]1[C@H](O)C[C@@H]1[C@@]3(C)CC[C@H](O)C(C)(C)[C@@H]3[C@@H](O[C@@H]3O[C@H](CO)[C@@H](O)[C@H](O)[C@H]3O[C@@H]3OC[C@@H](O)[C@H](O)[C@H]3O)C[C@]12C [Notoginsenoside R1] | 98.4% and 101% | 94.8 | 106 | 104 | 106 | 103 | 94.6 | 96.7 |
| CC(C)=CCC/C(C)=C/Cc1c(O)c(CC=C(C)C)c2c(c1O)C(=O)C1=C[C@@H]3C[C@H]4C(C)(C)O[C@@](C/C=C(/C)C(=O)O)(C3=O)[C@@]14O2 [Gambogenic acid] | 1.97% and 1.06% | 1.12 | 0.46 | 0.68 | 0.23 | 0.27 | 0.27 | 0.82 |
| CNC(=O)c1cc(COc2nnc(Nc3ccc(Cl)cc3)c3ccoc23)ccn1 [Telatinib (BAY 57-9352)] | 94.6% and 90.8% | 98.7 | 106 | 106 | 108 | 97.3 | 90.6 | 99.5 |
| CCOC(=O)Nc1cc(-c2ccc(C)c(NS(C)(=O)=O)c2)nn2c(C)nnc12 [Bromosporine] | 33.4% and 42% | 49.7 | 9.42 | 13.9 | 3.2 | 1.48 | 1.03 | 4.94 |
| C=CC(=O)Nc1cccc(Nc2nc(Nc3ccc(NC4CN(CCF)C4)cc3OC)ncc2C(F)(F)F)c1 | 55.2% and 53.1% | 64.8 | 22.3 | 19.6 | 4.64 | 10.4 | 12.3 | 17.9 |
| COc1cc(NC(=O)c2ccc(-c3ccc(Cl)cc3)o2)cc(OC)c1 | 105% and 102% | 103 | 99 | 105 | 113 | 115 | 97.4 | 92.8 |
| C[C@H]1CN(C[C@H](Cc2ccccc2)C(=O)NCC(=O)O)CC[C@@]1(C)c1cccc(O)c1 [Alvimopan dihydrate] | 110% and 102% | 101 | 98.5 | 112 | 102 | 103 | 94.9 | 99.2 |

| Compound | cell viability (K562; SRSF2 genotype: SRSF2 P95H/wt) | cell viability (K562; SRSF2 genotype: SRSF2 wt/wt) [%] | cell viability (MARIMO; SRSF2 genotype: SRSF2 P95H/wt) [%] | cell viability (MARIMO; SRSF2 genotype: SRSF2 wt/wt) [%] | cell viability (MOLM14; SRSF2 genotype: SRSF2 P95H/wt) [%] | cell viability (MOLM14; SRSF2 genotype: SRSF2 wt/wt) [%] | cell viability (OCI-AML2; SRSF2 genotype: P95H/wt) [%] | cell viability (OCI-AML2; SRSF2 genotype: wt/wt) [%] |
| --- | --- | --- | --- | --- | --- | --- | --- | --- |
| C#C[C@]1(O)CC[C@H]2[C@@H]3CCC4=CC(=O)CC[C@@H]4[C@H]3CC[C@@]21C [Norethindrone (Norethisterone)] | 103% and 101% | 100 | 101 | 116 | 98.3 | 106 | 107 | 111 |
| C[C@@H]1C(=O)O[C@H]2C[C@@]34[C@H]5C[C@@H](C(C)(C)C)[C@]36[C@@H](OC(=O)[C@@H]6O)O[C@@]4(C(=O)O5)[C@]21O [Ginkgolide A] | 105% and 100% | 97.8 | 101 | 106 | 105 | 103 | 106 | 95.5 |
| COC(=O)c1ccc2c(c1)nc(NC(=O)c1ccccc1)n2CCCc1ccccc1 | 77.8% and 75.4% | 79.5 | 70.1 | 91.6 | 87.9 | 93.7 | 64.5 | 68.7 |
| COC(=O)c1ccc(O)c(C(=O)OC)c1 [Dimetghyl 4-Hydroxyisophthalate] | 100% and 93.1% | 99.4 | 95.2 | 98.7 | 97.3 | 100 | 90 | 96.6 |
| NCCNc1ccc(NCCN)c2c1C(=O)c1ccncc1C2=O [Pixantrone Maleate] | 18.2% and 23.9% | 20.5 | 10.7 | 7.14 | 0.24 | 0.35 | 0.25 | 0.85 |
| CC(=O)CCC=C(C)CCC=C(C)CCC=C(C)CCC=C(C)C [Teprenone] | 94.5% and 91.8% | 92.9 | 80.2 | 95.6 | 86.8 | 96.5 | 77.7 | 84.9 |
| C[C@H](CCC(=O)NCC(=O)O)[C@H]1CC[C@H]2[C@@H]3[C@H](O)C[C@@H]4C[C@H](O)CC[C@]4(C)[C@H]3C[C@H](O)[C@]12C [Glycocholic acid] | 107% and 108% | 109 | 106 | 102 | 100 | 109 | 117 | 98 |
| Nc1cc(C(F)(F)F)c(-c2cc(N3CCOCC3)nc(N3CCOCC3)n2)cn1 | 30.2% and 37.9% | 31.9 | 23.2 | 20.3 | 11.9 | 11 | 11.6 | 15.7 |
| COc1ccccc1OCC(O)COC(N)=O (stereo not drawn) [Methocarbamol (Robaxin)] | 99.3% and 104% | 107 | 94.9 | 106 | 109 | 104 | 98.4 | 106 |
| c1ccc(-c2[nH]ncc2-c2ccnc3ccccc23)nc1 | 105% and 109% | 105 | 107 | 106 | 109 | 104 | 112 | 105 |
| COc1cc2nc(N3CCCC3)nc(NCCCCCN3CCCC3)c2cc1OC | 2.75% and 3.32% | 4.26 | 9.85 | 3.33 | 0.26 | 0.27 | 0.31 | 0.37 |
| CS(=O)(=O)c1ccc(C2=C(c3ccccc3)C(=O)OC2)cc1 [Rofecoxib (Vioxx)] | 98.7% and 95.2% | 93.5 | 98.6 | 104 | 94.7 | 101 | 87.8 | 98.8 |
| Cc1ccccc1N=Nc1ccc(NC(=O)c2ccnn2C)c(C)c1 | 84.3% and 77.9% | 88 | 82.3 | 87.2 | 102 | 95 | 73.1 | 74.5 |
| O=c1oc2cc(O)ccc2s1 [Tioxolone] | 95.7% and 106% | 105 | 103 | 101 | 101 | 103 | 102 | 97.4 |
| CCCC(=O)Nc1ccc(OCC(O)CNC(C)C)c(C(C)=O)c1 (stereo not drawn) [Acebutolol HCl] | 96.2% and 86.2% | 86.2 | 97.3 | 95.1 | 92.4 | 93.3 | 94.9 | 91.7 |
| CC(COc1ccccc1Cc1ccccc1)N1CCCCC1 (stereo not drawn) [Benproperine phosphate] | 82.8% and 87.2% | 91.3 | 70.4 | 78.5 | 82.5 | 88.2 | 93.7 | 84.7 |
| COc1cccc(Nc2c(C(N)=O)cnc3c(C)cc(S(=O)(=O)c4cccc(C(=O)N(C)C)c4)cc23)c1 | 109% and 106% | 108 | 93.5 | 101 | 108 | 103 | 111 | 98.2 |
| O=C(NCc1ccccc1)c1csc(Nc2ccncn2)n1 [Thiazovivin] | 100% and 101% | 100 | 80.5 | 94.7 | 37.8 | 86.8 | 46 | 49.5 |
| CC(C)[C@H]1CC[C@H](C(=O)N[C@H](Cc2ccccc2)C(=O)O)CC1 [Nateglinide (Starlix)] | 103% and 101% | 98.8 | 97.8 | 101 | 97.9 | 99.3 | 105 | 97.5 |
| Cn1cc(-c2ccc3c(c2)CCN3C(=O)Cc2cccc(C(F)(F)F)c2)c2c(N)ncnc21 | 37.6% and 52.8% | 39.2 | 60.5 | 62.1 | 16.1 | 16 | 26.3 | 28.8 |
